KinaseGlo FLuc = Kinase-Glo luciferase inhibition (counter-screen). Potency, µM (doses to about 38.3 µM), for inactives: at the top dose activity change, negative = inhibition, usual class: inhibitors. Kinase-Glo luciferase, ATP luminescence, 8 min. AID 1379. Q27757. 200,000 tested, 0.28% active; note: nearly all actives have a fitted effect of over 60% in size
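Compounds were added to a substrate mix at pH 7.2 (50 mM imidazole, 10 uM ATP, within the enzyme's linear range), followed by Kinase-Glo detection reagent; luminescence was measured after 8 minutes at ambient temperature.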
RORg inh = ROR gamma (mouse) transcription inhibition. Drosophila S2 Gal4-RORgamma UAS-luciferase reporter, 20 h. Potency, µM (doses to about 53.6 µM), for the others: at the highest dose activity change, negative = inhibition, usual class: inhibitors. 310,000 tested, 5.4% active. P51450; note: nearly all actives have a fitted effect of over 60% in size
Target sequence (P51450 whole entry, looked up, the tested form may be a part): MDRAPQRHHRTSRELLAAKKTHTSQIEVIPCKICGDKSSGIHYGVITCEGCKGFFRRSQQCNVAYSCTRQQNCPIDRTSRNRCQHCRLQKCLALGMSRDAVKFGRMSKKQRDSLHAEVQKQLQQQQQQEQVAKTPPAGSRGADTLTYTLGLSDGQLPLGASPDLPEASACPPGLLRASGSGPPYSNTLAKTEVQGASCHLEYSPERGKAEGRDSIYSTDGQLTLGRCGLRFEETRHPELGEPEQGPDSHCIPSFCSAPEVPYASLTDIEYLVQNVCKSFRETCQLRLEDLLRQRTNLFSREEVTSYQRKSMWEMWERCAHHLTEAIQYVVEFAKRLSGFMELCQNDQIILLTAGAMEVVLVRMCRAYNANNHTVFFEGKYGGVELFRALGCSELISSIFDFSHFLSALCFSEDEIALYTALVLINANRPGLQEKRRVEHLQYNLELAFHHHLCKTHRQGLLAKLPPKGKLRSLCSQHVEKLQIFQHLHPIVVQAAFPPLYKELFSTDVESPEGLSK
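In this cell-based reporter format, copper sulfate (700 uM final) drives Gal4–ROR gamma fusion expression from a metallothionein promoter in Drosophila Schneider cells; compounds preincubated 1 hr, reporter read after 20 hr at ambient temperature.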
Gal4-VP16 FLuc = inhibits Gal4-VP16 luciferase reporter, ROR gamma counter-screen; AID 2546; 310,000 tested, 3.5% active; Drosophila S2 Gal4-VP16 UAS-luciferase, luminescence, 20 h; Potency, µM (series often up to 53.6 µM), for inactives: at the highest dose activity, negative = inhibition, usual class: inhibitors;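 note: Gal4-VP16 expression switched on by copper sulfate through the metallothionein promoter; nearly all actives have a fitted effect of over 50% in size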
Active calls of the source: *; u = inconclusive; x = no result given; ! = a repeat was not active; [ ] = another dose, or the depositor's remark. Rows were chosen to be rich in hits. Some 6.2% of all compounds tested hit in one or more screens of this group. Calls come from the whole dose curve; as a rule, active = well fitted curve in the direction sought with a large enough effect; inconclusive = small, poorly fitted or top-dose-only effect, or another doubt; inactive = no such curve, though single readings can be large; an effect the other way counts as inactive or inconclusive. % is set by controls: 0 for no effect and ±100 for the full control effect; potency is the fitted concentration of half-maximal effect.

SMILES | KinaseGlo FLuc | RORg inh | Gal4-VP16 FLuc
S=C(NCC1CCCO1)NC12CC3CC(CC(C3)C1)C2 (stereo unspecified) | 0.6% | 0.631µM* | 5.01µM*
Cc1ccccc1NC(=O)Cc1nc(COC(=O)c2cc([N+](=O)[O-])ccc2N)cs1 | x | 10.2% | -4.2%
C=C1C[C@@]23C[C@@]1(O)CC[C@@H]2[C@]12C=C[C@@H](O)[C@](C)(C(=O)O1)[C@@H]2[C@@H]3C(=O)O | 1.9% | 1.6% | 2.2%
COc1ccc(OC)c(N(CC(=O)Nc2cccc(C(F)(F)F)c2)S(C)(=O)=O)c1 | 2.0% | 24.1% | 1.8%
Cc1cc(N2CCN(c3ccccc3)CC2)n2c(n1)nc1ccccc12 | -2.4% | -0.3% | -4.6%
CCCCC(=O)Nc1ccc(NC(=S)NC(=O)CCCCl)cc1OC | -0.1% | u | u
Nc1ccccc1SCC(=O)Nc1cccc2ccccc12 | x | -9.1% | 15.0%
Fc1cccc(Cl)c1/C=N\N=C1c2ccccc2-c2ccccc21 | -0.7%[7.66 µM] | x | x
CN1CCN(C2=Cc3ccccc3Sc3cc(F)c(Cl)cc32)CC1 | -0.6% | u | u
CCNc1nc(NC(N)=S)nc(NC(C)(C)C)n1 | -1.8% | u | -11.2%
Cc1ccc(C)c(Cn2nc3c4ccccc4n(Cc4ccccc4)cc-3c2=O)c1 | x | 1.3% | -2.8%
CCc1ccccc1NC(=S)NCc1cccn1C | 1.4% | 12.6µM* | 11.2µM*
Fc1cc(Br)ccc1NC(=S)NCCc1ccccc1 | -3.2% | 7.94µM* | u
O=C(N/N=C/c1cnc(N2CCCCC2)s1)c1ccc(C(F)(F)F)cc1 | x | 2µM* | 3.55µM*
O=C(N/N=C/C=C/c1ccccc1[N+](=O)[O-])c1cccnc1 | -2.1% | 0.3% | 0.3%
Cc1ccccc1NC(=O)CCN1CCN(C)CC1 | x | 10µM* | -9.6%
Cn1c(SCC(=O)N/N=C/c2ccc([N+](=O)[O-])s2)nnc1-c1ccc(Cl)cc1 | 3.0% | u | 17.8µM*
O=C(Nc1ccccc1)Nc1nnc(-c2ccccc2)o1 | 2.2% | 43.3% | -1.8%
O=C(CN1CCC(NC(=O)c2ccccc2Cl)CC1)NCc1ccccc1 | x | -13.3% | -15.2%
COc1ccc(CNC(=O)CCCn2c(=S)[nH]c3cc4c(cc3c2=O)OCO4)cc1 | x | -23.0% | 0.0%
COc1ccc2[nH]cc(CCNC(=S)NC3CCCC3)c2c1 | -1.1% | 10µM* | u
COC(=O)/C(=C1/Oc2cc(C)oc(=O)c2S1)C(F)(F)F | 1.4% | 0.708µM* | 1.12µM*
Clc1nc(CN2CCOCC2)nc2sc3c(c12)CCC3 | -1.2% | u | 22.7%
COc1ccc(C(=O)NCC(=O)OCC(=O)NCCC2=CCCCC2)cc1 | 5.1% | -15.1% | 5.9%
CCCCN1C(=O)c2ccc(C(=O)NCc3ccco3)cc2C1=O | x | 15.5% | -8.8%
SMILES | KinaseGlo FLuc | RORg inh | Gal4-VP16 FLuc
CCc1c(C(=O)NNC(=S)NCC2CCCO2)csc1C (stereo unspecified) | -1.0% | u | u
CCOc1cc(NC(=O)C2CC2)c(OCC)cc1NC(=O)c1ccccc1OCC | x | 9.9% | -9.2%
CCCc1cc(N2CCCC2)n2nc(C)c(-c3ccccc3)c2n1 | 2.9% | u | 3.0%[0.365 µM]
COc1ccc(C)c2sc(N(CCN(C)C)C(=O)/C=C/c3cccs3)nc12 | x | -43.9% | u
Cc1cc(C)c(-n2nnnc2SC(C)C)c(C)c1 | 3.6% | -4.1% | -1.4%
Nc1nc(N)nc(-c2ccccn2)n1 | -0.8% | -32.5% | -9.1%
CCc1ccc(OCC(=O)NNC(=S)NC(=O)C2CCCCC2)c(Br)c1 | x | 10µM* | -22.3%
O=C(CSCC(=O)Nc1ccccc1)N/N=C/c1c(O)ccc2ccccc12 | x | 1µM* | 3.55µM*
COC(=O)C1=NNCC12CC(=O)N(c1ccc(Br)cc1)C2=O (stereo unspecified) | 0.3% | 2.2% | 2.1%
CCn1c(=O)c(C(=O)NNC(=O)c2ccc(Cl)cc2Cl)c(O)c2ccccc21 | x | 10µM* | u
O=C(N/N=C/c1ccccc1[N+](=O)[O-])c1ccc2c(c1)OCCO2 | x | 3.55µM* | 7.08µM*
NC(=S)NN=C1c2cc(OCCN3CCOCC3)ccc2-c2ccc(OCCN3CCOCC3)cc21 | x | 1.26µM* | 3.16µM*
Cc1c2oc3c(C)ccc(C(=O)N[C@@H]4C(=O)N[C@H](C(C)C)C(=O)N5CCC[C@H]5C(=O)N(C)CC(=O)N(C)[C@@H](C(C)C)C(=O)O[C@@H]4C)c3nc-2c(C(=O)N[C@@H]2C(=O)N[C@H](C(C)C)C(=O)N3CCC[C@H]3C(=O)N(C)CC(=O)N(C)[C@@H](C(C)C)C(=O)O[C@@H]2C)c(N)c1=O | -0.6%[39.9 µM] | 0.0224µM* | 20µM*!
O=C1c2ccccc2C2(c3cc(C(F)(F)F)cc(C(F)(F)F)c3)NCCN12 (stereo unspecified) | x | 7.4% | -1.7%
CCNc1ncc2nc(C)c(=O)n(Cc3ccc(F)cc3)c2n1 | x | -22.7% | 2.8%
COc1ccccc1CN1CC[C@@]2(CCCN(C(=O)c3cccc(F)c3)C2)C1 | -0.2% | -34.2% | -6.7%
N#C/C(=C\c1c[nH]c2ccccc12)c1nnc2n1CCCCC2 | 2.6% | u | 4.7%
O=c1oc2cc(O)ccc2cc1-c1ccc2c(c1)OCCO2 | -3.5% | -16.8% | -27.6%
COC(=O)N/N=C/c1ccccc1 | -7.1% | 9.8% | -5.3%
O=C(Nc1ccc(S(=O)(=O)Nc2ncccn2)cc1)c1cccc(S(=O)(=O)N2CCCC2)c1 | x | 0.5% | -1.1%
O=C(CN1CCOCC1)N/N=C/c1ccco1 | -0.1% | -0.9% | 0.2%
O=[N+]([O-])c1ccc(O)c2ncccc12 | -2.9% | 0.282µM* | 0.562µM*
O=[N+]([O-])c1ccc(/C=N/n2c(C3CCCCC3)n[nH]c2=S)cc1 | -10.5% | 1.41µM* | u
Cc1ccccc1-n1c(C)n[nH]c1=S | 2.5% | u | -5.3%
C/C(CC(C)(C)C1CCCCC1)=N\NC(N)=S | 3.6% | 0.891µM* | 2.82µM*
SMILES | KinaseGlo FLuc | RORg inh | Gal4-VP16 FLuc
COc1ccc(-c2nnc(SCCC(=O)O)n2-c2ccccc2)cc1 | 1.2% | 12.6µM* | -16.8%
CCCC[C@@H]1CNC(=S)N1CCCc1cc(OC)c(OC)c(OC)c1 | x | 8.91µM* | u
CCCCCCCC(=O)N/N=C(\C)c1ccc(N)cc1 | 6.5% | 19.3% | -14.8%
COc1ccccc1/C=N/NS(=O)(=O)c1ccccc1 | x | 26.1% | -7.6%
O=C(CCl)N(c1ccccc1)C1CCCCC1 | 1.1% | 0.708µM* | 3.55µM*
Cc1cc(C)n(-c2nnc(C)c(=O)[nH]2)n1 | -0.3% | 15.8µM* | -10.4%
CSc1nnc(NC(=O)C23CC4CC(CC(C4)C2)C3)s1 | x | 17.8µM* | u
Cn1c(N/N=C/c2cc3ccccc3nc2Cl)nc2ccccc21 | 6.31µM* | 1.12µM* | 1.26µM*
C/C(=N/NC(=O)c1cccs1)c1cccs1 | x | u | -1.5%
O=C(CCSc1nnc(-c2ccccc2)o1)N1CCOCC1 | 1.5% | -19.1% | -25.8%
S=C(NCc1ccco1)Nc1ccc(Br)cc1Cl | 0.8% | 12.6µM* | -25.2%
CC(C)Cn1c(=S)[nH]c2cc(C(=O)O)ccc2c1=O | x | -3.3% | -1.5%
CCOc1cc(/C=N/NC(=O)c2cc(-c3cccc(OC)c3)n[nH]2)ccc1O | -0.6% | x | x
COc1ccc(N2CC(C(=O)Nc3nnc(SCC(=O)N4CCOCC4)s3)CC2=O)cc1 (stereo unspecified) | x | -14.0% | 8.7%

Source: PubChem BioAssay (National Center for Advancing Translational Sciences (NCATS))
